# Pf growth 96h: Primary qHTS for delayed death inhibitors of the malarial parasite plastid, 96 hour incubation | P. falciparum luciferase reporter growth, 96 h | Potency, µM (highest dose often 28.7 µM), without a hit: at the highest dose activity change, negative = inhibition, hits mostly inhibitors | 320,000 compounds, 6.9% hits; active = well fitted inhibition curve with a large enough effect; inconclusive = small, poorly fitted or top-dose-only effect, or another doubt; inactive = no such curve, though single readings can be large or run the other way; note: % is set by controls: 0 for no effect and ±100 for the full control effect
#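 Parasite growth measured via integrated firefly luciferase reporter in P. falciparum. Infected erythrocytes at 2% hematocrit, 0.05% parasitemia final were treated 96 hours at 37 C under 5% CO2, and luminescence was read.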
# SARS PLP yeast: qHTS of Yeast-based Assay for SARS-CoV PLP; Potency, µM (top dose mostly 32.9 µM), for the others: at the highest dose activity, positive = growth rescue, most hits filed as activators; 330,000 compounds, 0.19% hits; S. cerevisiae expressing SARS-CoV PLpro, growth rescue; note: 0% is about no effect; nearly all actives have a fitted effect of over 55% in size
# NS1 inh: qHTS Assay for Inhibitors of Influenza NS1 Protein Function. Potency, µM (titrated, usually from 46.1 µM), for the others: at the top dose activity, positive = more growth. 270,000 compounds, 0.4% hits. AID 2326, 2010; note: actives are rising curves; nearly all actives have a fitted effect of over 50% in size
#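 Compounds were scored for reversing the slow growth caused by influenza A NS1 in S. cerevisiae, measured by optical density at 600 nm. Assay medium contained 2% galactose at pH 6.0; NS1-free yeast of the same strain were the positive control.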
# Pf growth 48h: Primary qHTS for delayed death inhibitors of the malarial parasite plastid, 48 hour incubation; 310,000 compounds, 5.9% hits; Potency, µM (highest dose often 28.7 µM), for the others: at the highest dose activity change, negative = inhibition, most hits filed as inhibitors; P. falciparum luciferase growth in erythrocytes, 48 h; active = well fitted inhibition curve with a large enough effect; inconclusive = small, poorly fitted or top-dose-only effect, or another doubt; inactive = no such curve, though single readings can be large or run the other way; note: % is set by controls: 0 for no effect and ±100 for the full control effect
#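 First compound was added to culture medium, then infected red cells at 0.1% parasitemia and 2% hematocrit (final). After incubation at 37 C under 5% CO2, luciferase detection reagent was dispensed and light output recorded.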
# RE007 growth inh: qHTS Assay for Inhibitors of the HIV-1 protein Vpr. 360,000 compounds, 0.21% hits. AID 651644, 2012. S. pombe RE007 Vpr strain, BacTiter-Glo ATP luminescence, 24 h. Potency, µM (top dose mostly 92.2 µM), without a hit: at the highest dose activity change, negative = less growth, usual class: inhibitors; active = well fitted falling curve with a large enough effect; inconclusive = small, poorly fitted or top-dose-only effect; inactive = no such curve, though single readings can be large or run the other way; note: % is set by controls: 0 for no effect and ±100 for the full control effect; nearly all actives have a fitted effect of over 50% in size
#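 Fission yeast RE007 carrying one integrated HIV-1 vpr copy, seeded at OD 0.01 in PMG+AL medium with 23 nL pinned compound. Grown 24 h at 30 degrees; viability read by BacTiter-Glo luminescence after 5 min.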
# * = called active by the depositor; ? = inconclusive; nt = not tested or not shown; ! = not confirmed by another sample; [ ] = another dose, or the depositor's remark. In the library only some 9.5% were active in any assay of this set; here they are far more common. Unless noted, calls come from the whole dose curve. Potency is the fitted concentration of half-maximal effect.
SMILES,Pf growth 96h,SARS PLP yeast,NS1 inh,Pf growth 48h,RE007 growth inh
Cc1ccc(C(=O)COc2nc(C)cc(C)c2C#N)cc1,?,-5%,3%,-16%,8%
CC(C)CNc1nnnc2c1sc1nc(N3CCOCC3)c3c(c12)CCCC3,1.3µM*,-1%,1%,1.7µM*,-15%
COc1ccccc1C1c2[nH]c3ccccc3c2C[C@H]2C(=O)N(C3CCN(Cc4ccccc4)CC3)CC(=O)N12 (stereo partly specified),1.5µM*,2%,-2%,1.9µM*,9%
S=C(Nc1ccccn1)c1ccccn1,6.6µM*!,-3%,-14%,?,-5%
Cc1ccc(-c2cc(-c3ccccc3)cc(-c3ccccc3)[n+]2-c2ccc(C(=O)O)cc2)cc1,?,-20%,nt,?,3%
CN(CCOc1ccccc1)CC(=O)Nc1ccc(S(=O)(=O)N2CCCC2)cc1,?,-1%,-1%,-37%,-13%
O=C(c1ccc2c3c(cccc13)CC2)C1CCCN(C(=O)c2cccnc2)C1 (stereo unspecified),?,0%,0%,?,15%
CNS(=O)(=O)c1cn(CC(=O)N(C)Cc2ccccc2)cc1S(=O)(=O)NC,13%,2%,-1%,27%,-13%
OC(c1ccc(Cl)c(Cl)c1)c1ncc(-c2ccccc2Cl)[nH]1 (stereo unspecified),nt,nt,nt,nt,-12%
C=C1C(=O)O[C@@H]2C[C@@H](C)[C@@H]3C4OC4C(=O)[C@@]3(C)[C@@H](O)[C@H]12 (stereo partly specified),3.3µM*,-4%,0%,3.3µM*,-2%
COc1ccc(CNC(=O)COc2cc3c(c4oc(=O)cc(C)c24)CCC(C)(C)O3)cc1,8.3µM*,-7%,-1%,?,5%
N/C(Cc1ccc(Cl)cc1)=N\OC(=O)c1ccc2ccccc2c1,10µM*,-23%,-60%,?,10%
COC(=O)C1=C(c2ccc(-c3ccccc3)c(F)c2)C[C@@H]2CC[C@H]1N2C(=O)NCCOc1ccccc1,?,0%,nt,3.3µM*,2%
CC(C)c1ccc(OCc2ccc(C(=O)O)o2)cc1,244%,2%,-44%,1µM*,7%
O=C1C(Cl)=C(N2CCN(c3ccccc3[N+](=O)[O-])CC2)C(=O)c2ccccc21,8.3µM*,-11%,1%,?,-25%
CC(Nc1ccc(Cl)cc1)C(=O)NN (stereo unspecified),16%,-1%,2%,21%,-14%
COc1ccc(C(Nc2ccccn2)c2c(NC(=O)c3ccco3)sc(C)c2C)cc1 (stereo unspecified),?,-61%,11%,4.7µM*,-2%
CS(=O)(=O)N1CCN(c2ccccc2NC(=O)Cc2ccccc2)CC1,-12%,3%,3%,-8%,-9%
Cn1c(C(=O)NC2CCCCC2)cc2c(=O)n(C)c3ccccc3c21,10µM*,7%,-35%,nt,-10%
O=C(COc1ccccc1/C=C1\SC(=S)NC1=O)Nc1ccc(F)cc1,nt,9%,nt,nt,-4%
COc1ccc(/C=C2\Sc3ccc(C(=O)NC4CC4)cc3N(C)C2=O)cc1OC,-1%,-4%,10%,?,-13%
O=C(COC(=O)c1ccc(S(=O)(=O)N2CCOCC2)cc1)NC1CCCCCC1,-12%,3%,7%,-24%,-2%
COc1ccc(S(=O)(=O)Nc2cc(C(=O)NC(C)C)ccc2N2CCOCC2)cc1,nt,7%,-52%,-15%,2%
COC(=O)c1ccc(S(=O)(=O)N2CCc3ccccc32)cc1,9.3µM*,-5%,-17%,2%,14%
Cc1cccc(NC(=S)N2CCC(N(C)CC3CCCO3)CC2)c1 (stereo unspecified),?,1%,nt,20%,-12%
SMILES,Pf growth 96h,SARS PLP yeast,NS1 inh,Pf growth 48h,RE007 growth inh
C=C(C)COc1ccc(-c2[nH]ncc2Oc2cccc(OC)c2)c(O)c1,8.3µM*,-18%,-160%,9.3µM*,?
CCCCN1CC(=O)N2[C@H]3c4ccccc4OC[C@@H]3[C@H](c3ccccc3)[C@]2(C)C1=O,5.9µM*,-3%,nt,?,-8%
CC(=O)Nc1cccc(OCCOc2cccc([N+](=O)[O-])c2)c1,nt,nt,nt,nt,28%
O=C(CN(C(=O)c1cccc([N+](=O)[O-])c1)C1CCCCC1)Nc1ccc(Cl)c([N+](=O)[O-])c1,?,12%,2%,1.9µM*,15%
O=C(NCP(=O)(O)O)c1cccnc1,nt,nt,-7%,nt,nt
CCNc1nc(NCC)nc(NS(=O)(=O)c2ccc(N)cc2)n1,15%,0%,11%,4%,-6%
C[C@@H](NC(=O)[C@@H]1Cc2ccccc2CN1C(=O)OC(C)(C)C)C(=O)NC1CCCCC1,13µM*,0%,23%,?,-14%
C=CCNS(=O)(=O)c1cc(S(=O)(=O)NCC=C)c(OC)cc1OC,2.9µM*,0%,nt,236%,16%
Nc1cc(Cl)ccc1N1CCCC1,?,-2%,nt,2.1µM*,-8%
Oc1ccc(CN2CCCCC2)c2cccnc12,-1%,-77%,11%,?,-20%
CC1CCN(S(=O)(=O)c2cccc3cccnc23)CC1,-12%,-2%,-4%,4%,33%
c1ccc(CCn2nnnc2CN2CCC(n3nnc4ccccc43)CC2)cc1,79%,-6%,-4%,?,-4%
Cc1ccc(NC(=O)N2CCN(Cc3ccc4c(c3)OCO4)CC2)cc1,13µM*,14%,7%,nt,9%
CN1CCN(c2nc3c(c(=O)n(C)c(=O)n3C)n2C)CC1,nt,nt,0%,nt,nt
COC(=O)C1=C(c2ccc(OC)c(OC)c2)C[C@@H]2CC[C@H]1N2C(=O)NCc1cccc2ccccc12,0.23µM*,-9%,nt,0.52µM*,-2%
O=C(Nc1ccc(Oc2cccnc2)cc1)C1CCN(Cc2ccccc2F)CC1,5.9µM*,1%,-8%,?,-17%
O=C(Nc1ccc(N2CCN(C(=O)c3cccs3)CC2)cc1)c1ccc(F)cc1,40%,-2%,5%,?,-14%
CC[n+]1c(/C=C(\C)SC)sc2ccccc21,?,-2%,8%,0.29µM*,-16%
C=CCc1cccc2cc(C(=O)N3CCN(C(=O)c4ccccc4)CC3)c(=O)oc12,59%,0%,14%,?,-22%
COc1cc(CNC(=O)CCCC/C=C\C(C)C)ccc1O,nt,-1%,nt,nt,nt
CCC(COC(=O)NC)NC(=O)Oc1ccccc1 (stereo unspecified),4.7µM*,-2%,-1%,57%,1%
CC(C)CC(O)(c1ccccc1)C(CN1CCOCC1)c1ccccc1 (stereo unspecified),11%,-1%,-3%,0%,1%
COc1ccc(C(=O)C2CCCN(Cc3c(F)ccc(F)c3F)C2)c(OC)c1 (stereo unspecified),-22%,3%,-7%,?,5%
CC(C)C(=O)NNC(=O)C1CC1(c1ccccc1)c1ccccc1 (stereo unspecified),-21%,2%,-1%,nt,-3%
COc1ccc(CC(=O)Nc2cccc(SC)c2)cc1OC,-12%,1%,nt,-4%,0%
COc1ccccc1/C=N/OCc1ccc(C#N)cc1,40%,0%,3%,11%,1%
CCOc1ccc(N2C(=O)CC(Sc3ccccc3C(=O)O)C2=O)c([N+](=O)[O-])c1 (stereo unspecified),2%,-4%,nt,-1%[5.75 µM],?
O=[N+]([O-])c1ccc(Sc2nccn2Cc2ccccc2)c([N+](=O)[O-])c1,?,-9%,-13%,0%,-3%
